Reference: publication PMC4336329 (PLoS ONE, 2015)
The whole screen tested about 310,000 compounds, of which about 14,000 (4.5%) showed an effect of 50% or more. Effects have a minus sign here. The sample as a whole holds a higher share of strong results than the screen did.

Target: human ether-à-go-go-related gene (hERG) potassium channel (human, UniProt Q12809)
Assay: primary screen, population patch clamp on CHO cells stably expressing hERG; higher = less effect of the substance
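Note: peak tail current of the secondary pulse compared with the same well before compound.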

Sequence of human ether-à-go-go-related gene (hERG) potassium channel (Q12809 whole entry, looked up): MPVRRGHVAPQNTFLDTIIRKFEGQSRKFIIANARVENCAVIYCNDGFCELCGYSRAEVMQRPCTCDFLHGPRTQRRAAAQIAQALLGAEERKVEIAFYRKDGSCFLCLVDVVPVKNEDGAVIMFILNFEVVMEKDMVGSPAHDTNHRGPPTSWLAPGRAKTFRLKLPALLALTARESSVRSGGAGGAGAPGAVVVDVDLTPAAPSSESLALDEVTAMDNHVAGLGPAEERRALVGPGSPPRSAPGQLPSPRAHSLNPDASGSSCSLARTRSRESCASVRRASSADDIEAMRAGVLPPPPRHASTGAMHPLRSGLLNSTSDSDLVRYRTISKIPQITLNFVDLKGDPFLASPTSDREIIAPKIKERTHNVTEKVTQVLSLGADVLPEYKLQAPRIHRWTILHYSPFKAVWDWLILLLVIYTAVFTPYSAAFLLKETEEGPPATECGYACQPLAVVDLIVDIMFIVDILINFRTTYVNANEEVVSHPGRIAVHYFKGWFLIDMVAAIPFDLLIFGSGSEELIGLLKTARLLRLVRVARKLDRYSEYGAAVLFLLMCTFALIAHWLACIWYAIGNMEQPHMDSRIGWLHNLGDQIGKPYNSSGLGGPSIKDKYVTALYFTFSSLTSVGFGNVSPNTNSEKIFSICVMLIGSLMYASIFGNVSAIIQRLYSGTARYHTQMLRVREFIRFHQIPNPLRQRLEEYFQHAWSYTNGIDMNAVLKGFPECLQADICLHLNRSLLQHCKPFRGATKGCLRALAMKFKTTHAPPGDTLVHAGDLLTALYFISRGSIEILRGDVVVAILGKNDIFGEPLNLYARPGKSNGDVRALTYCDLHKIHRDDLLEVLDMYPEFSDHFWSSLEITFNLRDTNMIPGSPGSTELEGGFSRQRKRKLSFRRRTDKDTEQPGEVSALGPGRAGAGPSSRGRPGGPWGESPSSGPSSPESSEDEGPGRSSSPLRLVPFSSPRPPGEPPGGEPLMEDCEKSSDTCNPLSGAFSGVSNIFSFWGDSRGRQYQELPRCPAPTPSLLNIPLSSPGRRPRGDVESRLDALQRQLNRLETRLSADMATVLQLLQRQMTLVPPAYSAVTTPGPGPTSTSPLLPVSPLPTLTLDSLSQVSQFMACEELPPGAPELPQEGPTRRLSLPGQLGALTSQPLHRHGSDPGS

SMILES | hERG current change (%, negative = inhibition) at 10uM [%]
COc1ccc(OC)c(CN2CCN(C(=O)CCNC(=O)c3ccc(Br)cc3)CC2)c1 | -45.7
CCOC(=O)c1c(C)n(CC(O)CN(CC)CC)c2cc(Br)c(OC)cc12.Cl (stereo not shown) | -26.9
Cc1csc(NC(=O)c2cccnc2)n1 | 13.5
CC(C)(C)NC(=O)CN1CCC(NC(=O)C23CC4CC(CC(C4)C2)C3)CC1 | 28.1
Cc1ccc2c(c1)C(c1ccccc1)=NCC(=O)N2 | -12.8
O=C(c1ccccc1OCc1ccc(Cl)cc1)N1CCN(c2ccccn2)CC1 | -42.4
Cn1c(CN2CCN(C(=O)COc3ccccc3)CC2)nc2cc([N+](=O)[O-])ccc21 | -55.2
CCCc1ncc(CN2CCCC(C(=O)Nc3ccc(-c4cccc(OC)c4)cc3)C2)cn1 (stereo not shown) | -39.7
c1ccc2[nH]c(CSc3ncnc4c3oc3ccccc34)nc2c1 | -21.4
CCN1C[C@]2(COC)CC[C@H](OC)[C@@]34C1[C@]1(OCO[C@@]15C[C@H](OC)[C@H]1C[C@@H]3[C@@H]5[C@H]1OC)[C@@H](O)[C@H]24 | 10.5
COc1ccc(CCNC(=O)CCCCCN2C(=O)c3ccccc3C2=O)cc1 | -28.6
CN(C)CCCN(C(=O)c1ccco1)c1nc2ccc(Cl)cc2s1.Cl | -73.4
Cc1ccc2cccc(Oc3ncnc4scc(-c5ccc(Cl)cc5)c34)c2n1 | 3.87
CCCc1[nH]n(-c2nc3ccccc3s2)c(=O)c1C=NCCCN(CC)CC | -75.9
Cc1ccc(C(C)(C)C)cc1S(=O)(=O)Nc1ncnc2sccc12 | 12.2
C/C(=N\NC(=O)CC(C)C)c1c(C(F)(F)F)[nH]n(-c2nc3ccccc3s2)c1=O | 8.88
C/C=C(\C)C(=O)NCCN1C2=NC[C@H](Cc3ccccc3)N2C[C@@H]1Cc1ccc(OC)cc1 | -73.3
O=C(Nc1ccc(S(=O)(=O)N2CCCCC2)cc1)c1ccc(=O)[nH]c1 | 7.49
CS(=O)(=O)N1CCN(C2C3CC4CC(C3)CC2C4)CC1.O=C(O)C(=O)O (stereo not shown) | 26.3
COCCCN(C(=O)CCOc1ccccc1C)c1c(N)n(Cc2ccccc2)c(=O)[nH]c1=O | -3.05
COc1ccccc1NC(=O)CSc1nnc(-c2ccco2)n1Cc1ccco1 | -65.4
Cc1ccc2[nH]c3nc(SCCN4CCOCC4)nnc3c2c1 | 8.91
CCCc1c(C)c2cc(C)ccc2[nH]c1=O | -25.3
O=C(c1ccco1)N1CCN(C(=O)C2CC(=O)N(c3ccc(Cl)cc3)C2)CC1 (stereo not shown) | -75.4
COc1cccc(OC)c1OCC(O)CN1CCN(c2ccccc2F)CC1.Cl (stereo not shown) | -12.2

SMILES | hERG current change (%, negative = inhibition) at 10uM [%]
CC(=O)N1CCC2(CC1)C(C#N)=C(N)OC1=C2C(=O)CC(C)(C)C1 | 8.09
CCOc1cccc(-c2nn3c(-c4ccccn4)nnc3s2)c1 | 6.33
CCS(=O)(=O)N1CCC(C(=O)c2ccc(Cl)cc2)CC1 | -47.3
O=C1CCN(CCc2ccccc2)CCN1[C@H](CSc1ccccc1)c1ccccc1 | -78.7
CCO[C@@H]1OC(C(=O)N2CCOCC2)=C[C@H](C2CC2)[C@H]1CCCO | 11.6
OC(CNCc1ccco1)Cn1c2ccccc2c2ccccc21 (stereo not shown) | -58.4
CCOc1ccc(Br)cc1S(=O)(=O)Nc1ccc(C(=O)OCC(=O)N(C)c2ccccc2)cc1 | 12.7
CCCN(CCC)C1=CC(=[N+]2CCCC2)CC(C)(C)C1.[I-] | -72.4
O=C(COC(=O)c1ccccc1SCC(=O)N1CCCC1)NC1CCCCC1 | -5.12
C[C@]12CCC(OC(=O)CCC(=O)O)CC1=CCC1C2CC[C@]2(C)C(=O)CCC12 (stereo partly shown) | 11.5
COc1ccc(CC(=O)OCCN(C)C)cc1.Cl | 11.8
CC(=O)Nc1nc(C)c(-c2nc3ccc([N+](=O)[O-])cc3[nH]2)s1 | 13.9
C=CCN(CC(O)c1cccc([N+](=O)[O-])c1)C(C)CCc1ccccc1.Cl (stereo not shown) | -36.4
CCOC(=O)CCCn1nc(C)n2c(cc3sccc32)c1=O | -21.6
Cn1c(SCC(=O)NC(=O)c2cccc([N+](=O)[O-])c2)nnc1-c1ccc(F)cc1 | -23.3
CC1=NN(Cc2ccccc2)C(=O)C1 | -0.313
CCC(=O)Nc1cc(-c2nn(CC(=O)N3CCCCC3)c(=O)c3ccccc23)ccc1N1CCOCC1 | 3.05
Cc1noc(C)c1CSc1nnc(-c2ccccc2)n1Cc1ccco1 | -21.9
CCOC(=O)c1c(NC(=O)CSc2nnnn2-c2ccccc2)sc2c1CC(C)(C)NC2(C)C | -64.3
CCC(C)(C)n1nnnc1C(c1cc2ccc(OC)cc2[nH]c1=O)N1CCN(C2CCCCC2)CC1 (stereo not shown) | -59.6
CCOc1ccc(S(=O)(=O)NCCC(=O)N(C)Cc2cccs2)cc1 | -20.9
N#Cc1ccccc1S(=O)(=O)N1CCN(C(=O)c2ccc(-n3cncn3)c([N+](=O)[O-])c2)CC1 | -23.3
COc1ccc(CCN=C2SCC(=O)N2C)cc1OC | -4.8
OCc1nc2ccccc2n1CCCOc1ccc(Br)cc1 | -36.8
